Consider six compounds from PubChem BioAssay (Tox21).

Records with an inconclusive call do not appear. Calls of active or inactive are those of the source. The call rests on the fitted dose curve; in most records, active means well fitted inhibition curve with a large enough effect in the signal ratio in the repeat runs (not every such curve was filed as active); inconclusive means weak or mixed curves, or effect the other way; inactive means no such curve, though single readings can be large or run the other way; the % refers to the signal ratio.
On the % scale 0 is the no-effect control and ±100 the full control effect.

The target in the assay is Vitamin D3 receptor (Homo sapiens) (UniProt P11473). In words: qHTS assay to identify small molecule antagonists of the vitamin D receptor (VDR) signaling pathway (AID 743223). The conditions noted are these: VDR-UAS-bla HEK293T, beta-lactamase FRET ratio, 16 h; series mostly up to 61 µM. The procedure, abridged: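 Cells carrying a VDR-driven beta-lactamase reporter (VDR-bla) were co-treated with compound and 3 nM final 1alpha,25-dihydroxyvitamin D3 for 16 h at 37C; reporter activity was measured as FRET substrate fluorescence after 2 h at room temperature.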
Sequence of Vitamin D3 receptor (Homo sapiens) (P11473 whole entry, looked up): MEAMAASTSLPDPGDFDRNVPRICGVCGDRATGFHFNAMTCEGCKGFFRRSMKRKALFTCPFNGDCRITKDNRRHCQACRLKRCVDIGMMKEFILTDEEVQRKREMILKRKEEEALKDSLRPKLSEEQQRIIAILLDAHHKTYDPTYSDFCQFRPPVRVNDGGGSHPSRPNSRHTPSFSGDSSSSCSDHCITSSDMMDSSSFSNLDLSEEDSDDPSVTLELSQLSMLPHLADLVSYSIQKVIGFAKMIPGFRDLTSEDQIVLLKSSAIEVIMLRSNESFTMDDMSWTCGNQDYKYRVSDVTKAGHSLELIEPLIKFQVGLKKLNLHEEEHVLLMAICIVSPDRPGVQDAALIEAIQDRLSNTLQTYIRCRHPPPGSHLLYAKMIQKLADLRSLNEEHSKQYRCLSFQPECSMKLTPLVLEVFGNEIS
Background: Quantitative high-throughput screening tests each substance at several concentrations.
Turning to `C=Cc1ccccn1`, the result was inactive.
The same measure, in the same setting: the entry for `CC(=O)Nc1ccc(S(=O)(=O)Cl)cc1` is “inactive”.
The same measure, in the same setting: for `Nc1ccc2cc(S(=O)(=O)O)cc(O)c2c1` the value was “inactive”.
As to `CCC(C)NC(N)=O` (stereo unspecified), the result was inactive.
In the case of `Nc1ncnc(Nc2ccccc2)n1`, the result was inactive.
With `COC(=O)C1CC(=O)C(C(=O)OC)CC1=O` (stereo unspecified), the activity change, negative = inhibition is 0.852% [at 6.95 µM] (inactive).
